Screens deposited in PubChem by several laboratories.
The list is not random: actives were taken first. Their share in the collection is about 3%.
KKLEB cytotox – cytotoxicity in KKLEB CF airway cells, primary screen, cytotoxicity control for CF NF-kB inhibitor project, cell-based, uHTS, fluorescence assay plates. AID 602141, 2011. 360,000 compounds, 0.36% hits. activity change (cytotoxicity), % at 5 µM. KKLEB CF airway cells viability, ATPlite luminescence, overnight; hits give low values; cells stimulated with P. aeruginosa culture filtrate;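 active = corrected activity change at or below -50% at 5 µM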
Peg3 prom inh-1 – Peg3 promoter-driven luciferase inhibitors, primary screen, cell-based, HeLa, luciferase luminescence. HeLa PEG-Prom luciferase reporter, overnight. inhibition, % at 20 µM. 360,000 compounds, 1.7% hits;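 active = inhibition of at least 50% at 20 µM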
ABHD5-PLIN5 inh – ABHD5-PLIN5 interaction inhibitors, primary screen, cell lysate, split luciferase complementation, luminescence. Perilipin-5 (Homo sapiens) + 1-acylglycerol-3-phosphate O-acyltransferase ABHD5 (Homo …. Split G. princeps luciferase complementation, 4 h. inhibition, % at 4 µM. 360,000 compounds, 0.78% hits. AID 602281, 2012;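 active = inhibition above the mean inhibition across every tested compound plus 3 SD, cut at about 22% in these data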;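 also: 0% = DMSO only wells and the 100% control is not disclosed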
Target sequence (Q00G26 whole entry, looked up): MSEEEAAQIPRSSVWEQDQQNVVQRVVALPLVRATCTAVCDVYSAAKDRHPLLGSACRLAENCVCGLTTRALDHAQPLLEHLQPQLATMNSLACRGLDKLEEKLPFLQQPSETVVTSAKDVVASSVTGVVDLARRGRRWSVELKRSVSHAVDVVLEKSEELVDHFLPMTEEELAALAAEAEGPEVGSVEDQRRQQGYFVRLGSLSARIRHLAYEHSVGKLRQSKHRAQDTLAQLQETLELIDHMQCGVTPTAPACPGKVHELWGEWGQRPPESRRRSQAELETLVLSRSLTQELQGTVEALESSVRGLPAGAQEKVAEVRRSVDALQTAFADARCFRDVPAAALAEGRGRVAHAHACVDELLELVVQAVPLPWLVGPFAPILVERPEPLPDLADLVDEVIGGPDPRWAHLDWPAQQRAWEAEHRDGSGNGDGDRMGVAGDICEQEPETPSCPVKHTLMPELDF
Target sequence (Q8WTS1 whole entry, looked up): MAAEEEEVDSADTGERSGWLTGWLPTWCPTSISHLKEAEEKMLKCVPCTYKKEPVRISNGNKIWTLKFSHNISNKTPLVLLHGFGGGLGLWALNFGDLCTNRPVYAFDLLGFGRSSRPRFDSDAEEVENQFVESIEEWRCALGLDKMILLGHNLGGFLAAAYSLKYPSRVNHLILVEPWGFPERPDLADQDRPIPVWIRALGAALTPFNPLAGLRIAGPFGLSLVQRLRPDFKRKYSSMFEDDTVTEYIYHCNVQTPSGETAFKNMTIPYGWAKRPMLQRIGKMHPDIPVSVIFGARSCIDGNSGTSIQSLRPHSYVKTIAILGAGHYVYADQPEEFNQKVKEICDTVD
HIF-2a block – HIF-2a reporter inhibitors, primary screen, luminescence, 786-0 RCC cells; 786-0 RCC cells HIF-2a reporter, luciferase luminescence, overnight; inhibition, % at 18.8 µM; 360,000 compounds, 0.72% hits; AID 624352, 2012;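 active = inhibition of the luminescence signal of 40% or more relative to plate controls, in a single-dose primary screen at 18.75 µM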
MITF TRPM1 inh – inhibitors of MITF-dependent TRPM1 promoter reporter, primary screen, cell-based, SK-MEL-5, single point, luciferase; SK-MEL-5 TRPM1 promoter luciferase, 24 h; inhibition, % at 12.5 µM; 330,000 compounds, 0.83% hits;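 active = mean inhibition across replicates of 60% or more, whatever share of single replicates reaches that level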
CF NFkB inh – inhibitors of PAF-induced NF-kB signaling, primary screen, cell-based, GFP fluorescence, uHTS; KKLEB NF-kB-GFP reporter, GFP fluorescence overnight; inhibition, % at 5 µM; 360,000 compounds, 0.86% hits;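 active = at least 50% inhibition at 5 µM, scaled per plate between neutral and stimulator controls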;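 also: PAF is a Pseudomonas aeruginosa culture filtrate used as stimulus; plate controls were PAF-stimulated DMSO wells for no effect and unstimulated DMSO wells for full effect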
Peg3 prom inh-2 – Peg3 promoter reporter inhibitors, retest, confirmation, cell-based, HeLa, luciferase reporter, single concentration | shares compounds with Peg3 prom inh-1 | HeLa PEG-Prom luciferase reporter, luminescence, overnight | inhibition, % at 20 µM | 1,300 compounds, 84% hits | AID 602417, 2012;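 active = at 20 µM dose, 40% or more inhibition averaged across four replicates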
Starred values were filed as active, the others as inactive; nt = no result given.

SMILES | KKLEB cytotox | Peg3 prom inh-1 | ABHD5-PLIN5 inh | HIF-2a block | MITF TRPM1 inh | CF NFkB inh | Peg3 prom inh-2
CCOC(=O)c1ccc(NC(=O)C2CCCN(S(=O)(=O)c3ccc(F)cc3)C2)cc1 (stereo not given) | 7 | 74* | -4 | 19 | 22 | -14 | 56*
COc1ccc(-c2ccc3[nH]c4c(c3c2)CCN2C[C@@H]([C@H](C)O)[C@@H](N(C)C(=O)Nc3cc(Cl)cc(Cl)c3)C[C@@H]42)cc1 | 1 | 64* | -12 | 9 | nt | 1 | 61*
CN(CC(=O)Nc1ccc(Cl)c(C(F)(F)F)c1)C(=O)c1cc(-c2ccncc2)nc2ccccc12 | -22 | 77* | 4 | 17 | -5 | -1 | 92*
COc1ccc(-c2coc3c(C(=O)NCCN(C)C)cccc23)c(C)c1 | 3 | 28 | 8 | 3 | nt | -5 | nt
CN(C)CCNc1ncnc2c1sc1nc(N3CCCC3)c3c(c12)CC(C)(C)OC3 | -16 | 57* | 3 | 24 | 20 | 16 | 67*
Cc1cc(C)c2nc(NNC(=O)c3ccc(S(=O)(=O)N4CC(C)CC(C)C4)cc3)sc2c1 (stereo not given) | -4 | 94* | 29* | -36 | 69* | 9 | 99*
CC(C)CNC(=O)COC(=O)c1c2c(nc3ccccc13)/C(=C\c1cccs1)CC2 | -18 | -90 | -2 | -273 | -17 | 15 | nt
COCCn1c(-c2ccc(-c3ccc([N+](=O)[O-])cc3Br)o2)nc2c1c(=O)[nH]c(=O)n2CC(C)C | -6 | 52* | 5 | 18 | 7 | 19 | 30
CCOC(=O)c1sc2nc(CSc3ccccc3)nc(N3CCCN(C)CC3)c2c1C | -13 | 65* | 12 | 9 | 14 | 12 | 94*
COc1ccc(Nc2c3c(nc4ccccc24)CCC3)c(OC)c1 | -9 | 23 | -8 | 25 | 21 | 6 | nt
COc1ccc(CNCCc2ccccc2)cc1OCC(N)=O | -14 | -9 | -2 | -38 | -24 | -4 | nt
COc1cccc2c1C(=N)c1c(O)c3c(c(O)c1C2=O)CC(O)(C(C)=O)CC3OC1CC(N)C(O)C(C)O1 (stereo not given) | -6 | 98* | 11 | 21 | 92* | -272 | 96*
CC(C)(C)CC(=O)Nc1cc2c3c(c1)CC(=O)N3CCC2 | 1 | -15 | -1 | 8 | -9 | 10 | nt
CNC(=O)COC(=O)/C=C/c1c(C)nn(-c2ccccc2)c1C | 0 | -10 | -4 | -22 | 3 | -3 | nt
Cc1c(Cl)cccc1NC(=S)NCCc1ccc(C(F)(F)F)cc1 | 2 | 19 | -3 | 17 | 0 | 6 | nt
Cc1ccc(C2=NC(=O)/C(=C/c3cc(O)c(O)c(Br)c3)S2)cc1 | -6 | 67* | 4 | 13 | 3 | -7 | 67*
c1ccc(C2CC(c3ccccc3)n3c(nc4ccccc43)N2)cc1 (stereo not given) | -8 | 76* | -2 | -8 | -8 | -8 | 6
NC(Cc1ccc(F)cc1)c1csc(Nc2cc(Oc3ccccc3)ncn2)n1 (stereo not given) | -12 | 79* | -12 | 6 | nt | -7 | 83*
COc1ccc(OC)c(NC(=O)CN2C(=O)NC3(CCCc4ccccc43)C2=O)c1 (stereo not given) | 14 | -6 | 8 | 11 | -2 | 9 | nt
Clc1ccccc1-c1cnc2sc(NCc3ccc4c(c3)OCO4)nn12 | 14 | 66* | 13 | -4 | nt | 9 | 33
Nc1ncn([C@@H]2O[C@H](CO)[C@@H](O)[C@H]2O)c(=O)n1 | -14 | 72* | -8 | -85 | 79* | 40 | 50*
CCOc1ccc(Nc2c3ccccc3nc3ccccc23)cc1 | -9 | 85* | 8 | 35 | 17 | -41 | 85*
CC(NCc1cccc(OCc2ccccc2)c1)C(O)c1ccccc1 (stereo not given) | -9 | 2 | 14 | 3 | -6 | 24 | nt
